In the library only some 0.41% were active in any assay of this set; here they are far more common.
MLL CXXC-DNA inh – blocks binding of human MLL CXXC domain to DNA; Q03164; 290,000 compounds, 0.037% hits; Potency, µM (top dose mostly 115 µM), without a hit: at the highest dose activity change, negative = inhibition, hits mostly inhibitors; AID 2662; MLL-CXXC / FITC-HOXA9 DNA fluorescence polarization; active means well fitted inhibition curve with a large enough effect in the polarisation, with a control signal flat, not every such curve was filed as active; inconclusive means small, poorly fitted or top-dose-only effect, or effect the other way, or a change in a side signal; inactive means no such curve, though single readings can be large or run the other way; the % refers to the polarisation; further: potency means the concentration at half of the fitted maximal effect
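Steps: dispense CXXC domain solution (7 uM) → pin compounds or unlabeled HOX-A9 DNA control → 5 min ambient → add FLSN-HOX-A9 solution (50 nM) → spin → 30 min ambient → fluorescence polarization. Tris pH 7.5/NaCl/DTT/BSA buffer.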
PKM2 activator – activators of human pyruvate kinase M2; P14618; purified PKM2, Kinase-Glo ATP luminescence, activation; response scale: 0% is enzyme alone, no compound; AID 1631; 260,000 compounds, 0.34% hits; Potency, µM (doses to about 57.5 µM), for inactives: top-dose activation, most hits filed as activators; further: potency means the concentration at half of the fitted maximal effect; on the % scale 0 is the no-effect control and ±100 the full control effect; nearly all actives have a fitted effect of over 55% in size
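ATP formation by purified human PK-M2, quantified via coupled luciferase luminescence after 1 h at room temperature with 0.1 mM ADP and 0.5 mM PEP final.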
Menin-MLL TR inh – displaces Texas Red mutant MLL peptide from human menin; 270,000 compounds, 0.23% hits; Potency, µM (doses to about 61.6 µM), for the others: top-dose FP activity change, negative = inhibition, actives largely listed as inhibitors; Menin + Texas Red MLL mutant peptide, fluorescence polarization; active means well fitted inhibition curve with a large enough effect in the polarisation, with a control signal flat, not every such curve was filed as active; inconclusive means small, poorly fitted or top-dose-only effect, or effect the other way, or a change in a side signal; inactive means no such curve, though single readings can be large or run the other way; the % refers to the polarisation; further: potency means the concentration at half of the fitted maximal effect; % of control where 0% means no effect
Menin-MLL FL inh – displaces fluorescein MLL peptide from human menin; Fluorescence polarization, fluorescein-MLL peptide displacement from menin; FP activity change, % at 61.4 µM; 290,000 tested, under 10 active; AID 1766; active means well fitted curve in the direction sought with a large enough effect in the polarisation, not every such curve was filed as active; inconclusive means small, poorly fitted or top-dose-only effect, or effect the other way, or a change in a side signal; inactive means no such curve, though single readings can be large or run the other way; the % refers to the polarisation; further: % of control where 0% means no effect
HeLa tox – counter-screen for pyruvate kinase M2 activators: HeLa cytotoxicity; HeLa viability, CellTiter-Glo ATP luminescence, 24 h; 230 tested, under 10 active; activity change, negative = cytotoxicity, % at 57.5 µM; AID 1898; shares compounds with PKM2 activator; further: % of control where 0% means no effect
An asterisk follows results filed as active; ? = inconclusive; / = not tested or not shown; [ ] = another dose, or the depositor's remark. Unless noted, the call rests on the fitted dose curve; in most records, active means well fitted curve in the direction sought with a large enough effect; inconclusive means small, poorly fitted or top-dose-only effect, or another doubt; inactive means no such curve, though single readings can be large; an effect the other way counts as inactive or inconclusive.

SMILES | MLL CXXC-DNA inh | PKM2 activator | Menin-MLL TR inh | Menin-MLL FL inh | HeLa tox
CC(=O)c1c(C)[nH]c(C(=O)NCc2ccccc2Cl)c1C | 8.8% | 7.94µM* | -21.6% | 3.5 | -3.4
Cc1cc(=O)oc2cc(O)c(O)cc12 | / | / | -11.3% | -0.7 | /
CCn1c(C)nc2cc(C(=O)N/N=C/c3ccc(O)c(O)c3O)ccc21 | 6.6% | 3.16µM* | ? | 2.2 | 2.5
COC(=O)c1c(Cl)c2n3ccccc3c(C)c(-c3ccccc3)c-2c1C(=O)OC | ? | 4.2% | -17.8% | ? | /
COc1ccccc1CN1CCCC2(CCN(C(=O)c3c(C)noc3C)CC2)C1 | / | / | -12.3% | 1.6 | /
CCNc1nc(NCC)nc(Oc2ccc(N)cc2)n1 | -4.2% | 2.51µM* | -1.1% | 1.4 | -2.4
Cc1ccc(NC(=S)N2CCN(S(=O)(=O)c3c(F)cccc3F)CC2)cc1C | -2.2% | -2.2% | -4.4% | -0.7 | /
CCOc1cc(N2CCOCC2)c(OCC)cc1NC(=O)C(C)C | -5.1% | -12.5% | / | -3.7 | /
Cc1cc(C)n2cc(CSc3ccc(Br)cc3)nc2n1 | -2.8% | 20.5% | -6.5% | -0.4 | /
O=S(=O)(NC1CCC(NS(=O)(=O)c2c(F)cccc2F)CC1)c1ccc2c(c1)OCCO2 (stereo unspecified) | / | / | / | / | -12.4
COC(=O)[C@H](CCSC)NC(=O)C/C=C\[C@@H](C)[C@@H](CO)OC | / | / | -5.6%[11.7 µM] | 0.3[11.7 µM] | /
Cc1ccc(NC(=O)Cn2sc3nc(C)cc(C)c3c2=O)c(Cl)c1 | 31.6% | 3.55µM* | / | ? | ?
CC(=O)N(c1ccccc1)C1SC(=O)N(c2ccccc2)C1=O (stereo unspecified) | 34.0% | 0.562µM* | -0.4% | 0.5 | 0.0
O=C(O)COc1ccc(/C=C2\SC(=Nc3ccccc3)N(c3ccccc3)C2=O)cc1 | -0.1% | 5.6% | ? | -0.6 | /
O=C(O)CCC(=O)N1CCN(S(=O)(=O)c2cccs2)CC1 | 13.3% | 3.8% | / | / | /
Cc1ccc(-c2nc3ccccn3c2Nc2ccccc2)o1 | 8.8% | 2.24µM* | -18.0% | 0.9 | -4.8
C/C(=C\c1cccc(Br)c1)C(=O)c1c(C)cc(C)[nH]c1=O | 4.5% | / | -21.2% | 1.2 | /
COc1ccc(CCNC(=O)c2ccc(S(=O)(=O)N(C)c3ccccc3)cc2)cc1OC | 0.5% | -11.2% | 12.5% | 1.6 | /
CN(c1ccccc1)S(=O)(=O)c1cccc(C(=O)NCCc2ccc(O)c(O)c2)c1 | -2.5% | 1.41µM* | ? | -0.5 | -21.7
O=C(Nc1nccs1)c1cc([N+](=O)[O-])ccc1Cl | -19.4% | -0.5% | 11.6% | -1.4 | /
NC(=O)CC(NC(=O)Cc1ccc(Cl)cc1)c1ccc(NCCc2ccccc2F)c([N+](=O)[O-])c1 (stereo unspecified) | -7.9% | 3.98µM* | / | 0.0 | -8.5
CCn1c(SCC(=O)Nc2cccc(O)c2)nc2c1c(=O)n(C)c(=O)n2C | -2.1% | 1.12µM* | ? | -3.8 | -5.0
O=C(CSc1ccc2ccccc2c1)NCCc1ccc(O)c(O)c1 | 2.3% | 2.82µM* | 8.8% | 1.3 | 10.3
O=C1CC(N(CCc2ccccc2)C(=S)Nc2ccccc2)C(=O)N1c1ccccc1 (stereo unspecified) | 4.2% | 10.7% | ? | -1.8 | /
Cc1cc2c(cc1S(=O)(=O)N1CCCC1)n(C)c(=O)c(=O)n2C | / | 9.4% | 10.2% | 2.0 | /
SMILES | MLL CXXC-DNA inh | PKM2 activator | Menin-MLL TR inh | Menin-MLL FL inh | HeLa tox
O=S(=O)(c1cnc(Cl)c(Cl)c1)N1CCCc2ccccc21 | -2.0% | -13.9% | -0.8% | 2.7 | /
COC(=O)[C@H]1O[C@@H](c2cc(OC)c(C)c(OC)c2O)[C@H](C)[C@@H](O)[C@H]1C | / | / | -17.6% | -4.9 | /
CC(O)c1cc2c(s1)c1cnn(Cc3ccccc3F)c(=O)c1n2C (stereo unspecified) | / | / | / | / | -11.5
Cc1ccc(S(=O)(=O)N2CCN(c3ccc([N+](=O)[O-])c(Sc4nncn4C)c3)CC2)cc1 | 6.7% | 0.199µM* | -0.8% | 0.4 | 0.6
COC(=O)c1[nH]c2ccccc2c1NS(=O)(=O)c1ccc(F)c(C)c1 | 5.9% | 10µM* | ? | 0.2 | -9.6
COc1ccc(S(=O)(=O)Nc2nc3c(s2)CCCC3)cc1 | -6.0% | 5.01µM* | -2.5% | -5.6 | -26.6
O=S(=O)(c1c(F)cccc1F)N1CCN(S(=O)(=O)c2c(F)cccc2F)CC1 | / | / | / | / | -17.5
Cc1cccc(NS(=O)(=O)c2cc3c(cc2C)n(C)c(=O)c(=O)n3C)c1 | / | 0.398µM* | 9.8% | 8.0 | -25.1
O=S(=O)(c1cccs1)N1CCN(S(=O)(=O)c2cccs2)CC1 | 15.8% | 0.398µM* | -0.1% | 5.1 | -6.3
CC(C)c1cc2c(s1)c1cnn(Cc3ccccc3F)c(=O)c1n2C | / | / | / | / | ?
O=c1[nH]c(N/N=C\c2ccc3c(c2)OCO3)nc2ccccc12 | 6.9% | -14.1% | 9.8% | 5.8 | /
COc1ccc(C2CC(c3ccccc3)Oc3cc4c(cc32)OCO4)cc1 (stereo unspecified) | / | / | ? | 0.2 | /
COc1cc(NC(=O)CSc2nnc3c(n2)[nH]c2ccc(S(=O)(=O)NC(C)C)cc23)cc(OC)c1OC | 6.7% | 0.794µM* | ? | -2.2 | -17.5
COC(=O)[C@@]1(Cc2ccc(OC)cc2)[C@H]2c3cc(C(=O)N(C)C)n(CCO)c3C[C@H]2CN1C(=O)c1ccccc1 | / | -2.1% | -21.0% | -1.5 | /
C=CCOC(=O)N[C@H](/C(C(=O)OC)=C(\C)NCc1ccccc1)c1cccc(F)c1 | / | / | -5.9% | -0.8 | /
O=S(=O)(NC1CCN(S(=O)(=O)c2ccc3c(c2)OCCO3)C1)c1c(F)cccc1F (stereo unspecified) | / | / | / | / | 1.5
NS(=O)(=O)c1ccc2c(c1)oc(=O)c1cc(S(N)(=O)=O)ccc12 | -2.0% | 0.355µM* | -0.4% | 3.8 | -18.9
O=C(CCNC(=O)c1ccccc1)OCC(=O)c1cccc(Cl)c1 | 3.7% | 3.2% | 1.4% | 2.5 | /
O=C(CCCn1c(=S)[nH]c2cc3c(cc2c1=O)OCO3)NC1CC1 | 6.3% | 2.82µM* | -18.9% | 2.1 | -4.7
C[C@@H]1CN(S(=O)(=O)c2c(F)cccc2F)CCN1S(=O)(=O)c1ccc2c(c1)OCCO2 | / | / | / | / | ?
CCNS(=O)(=O)c1ccc(NC(=O)c2ccc(Cn3cc(Br)cn3)o2)cc1 | 2.3% | 5.01µM* | 4.5% | -0.9 | 0.0
Cc1cc(NC(=O)c2cnn3c(C(F)(F)F)cc(-c4ccccc4)nc23)no1 | -11.4% | 3.55µM* | -2.1% | 2.4 | 27.9
Cc1cc(NC(=O)c2cnn3c(C(F)F)cc(-c4ccccc4)nc23)no1 | 3.1% | 6.9% | 4.5% | -2.0 | /
Cc1ccc(S(=O)(=O)N2CCN(c3cnn(-c4ccccc4)c(=O)c3Cl)CC2)cc1 | 13.2% | 1.5% | -1.0% | 5.7 | /
COc1ccc2c(c1)O[C@H](c1ccc3c(c1)OCO3)[C@@H](OC(=O)NS(=O)(=O)c1ccc(C)cc1)C2=O | / | / | -9.7% | -4.5 | /
COC(=O)C/C=C/[C@@H](C)[C@@H](Cc1ccccc1Br)OC | / | / | 1.9% | 1.3 | /
